In PubChem BioAssay AID720598 (Broad Institute, 2013):
Results with a measured potency or affinity are listed apart. Calls of active or inactive are those of the source.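 Rule for the calls: active = viability drop at all three exposure times, fitted half-maximal dose at most twice the top valid dose; inconclusive = exposure times disagree in their calls; inactive = inactive at every exposure time.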

Experiment: HT-29 colorectal cell cytotoxicity over time, dose response, HRas target identification project, CellTiter-Glo, multiple timepoints, dry powder (AID 720598)

**Q.** Which outcome does the source give for `Cc1onc(C(=O)N2CCN(C(c3ccncc3)c3ccncc3)CC2)c1[N+](=O)[O-]` here?
**A.** inactive

**Q.** Which outcome does the source give for `CCC(=O)N(c1ccc(OC)c(Cl)c1)C(C(=O)NCCc1ccccc1)c1cccs1` (configuration not stated) here?
**A.** inactive
